# The whole screen tested about 310,000 compounds, of which about 14,000 (4.5%) showed an effect of 50% or more. The effect is printed as a negative number. Many of the other results were omitted from the sample, so strong results are more common in it than they were.
# Molecular target: human ether-à-go-go-related gene (hERG) potassium channel (human, UniProt Q12809)
# Assay: primary screen, population patch clamp on CHO cells stably expressing hERG; higher = less effect of the substance
# 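Also: peak tail current of the secondary pulse compared with the same well before compound.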
# Sequence of human ether-à-go-go-related gene (hERG) potassium channel (Q12809 whole entry, looked up): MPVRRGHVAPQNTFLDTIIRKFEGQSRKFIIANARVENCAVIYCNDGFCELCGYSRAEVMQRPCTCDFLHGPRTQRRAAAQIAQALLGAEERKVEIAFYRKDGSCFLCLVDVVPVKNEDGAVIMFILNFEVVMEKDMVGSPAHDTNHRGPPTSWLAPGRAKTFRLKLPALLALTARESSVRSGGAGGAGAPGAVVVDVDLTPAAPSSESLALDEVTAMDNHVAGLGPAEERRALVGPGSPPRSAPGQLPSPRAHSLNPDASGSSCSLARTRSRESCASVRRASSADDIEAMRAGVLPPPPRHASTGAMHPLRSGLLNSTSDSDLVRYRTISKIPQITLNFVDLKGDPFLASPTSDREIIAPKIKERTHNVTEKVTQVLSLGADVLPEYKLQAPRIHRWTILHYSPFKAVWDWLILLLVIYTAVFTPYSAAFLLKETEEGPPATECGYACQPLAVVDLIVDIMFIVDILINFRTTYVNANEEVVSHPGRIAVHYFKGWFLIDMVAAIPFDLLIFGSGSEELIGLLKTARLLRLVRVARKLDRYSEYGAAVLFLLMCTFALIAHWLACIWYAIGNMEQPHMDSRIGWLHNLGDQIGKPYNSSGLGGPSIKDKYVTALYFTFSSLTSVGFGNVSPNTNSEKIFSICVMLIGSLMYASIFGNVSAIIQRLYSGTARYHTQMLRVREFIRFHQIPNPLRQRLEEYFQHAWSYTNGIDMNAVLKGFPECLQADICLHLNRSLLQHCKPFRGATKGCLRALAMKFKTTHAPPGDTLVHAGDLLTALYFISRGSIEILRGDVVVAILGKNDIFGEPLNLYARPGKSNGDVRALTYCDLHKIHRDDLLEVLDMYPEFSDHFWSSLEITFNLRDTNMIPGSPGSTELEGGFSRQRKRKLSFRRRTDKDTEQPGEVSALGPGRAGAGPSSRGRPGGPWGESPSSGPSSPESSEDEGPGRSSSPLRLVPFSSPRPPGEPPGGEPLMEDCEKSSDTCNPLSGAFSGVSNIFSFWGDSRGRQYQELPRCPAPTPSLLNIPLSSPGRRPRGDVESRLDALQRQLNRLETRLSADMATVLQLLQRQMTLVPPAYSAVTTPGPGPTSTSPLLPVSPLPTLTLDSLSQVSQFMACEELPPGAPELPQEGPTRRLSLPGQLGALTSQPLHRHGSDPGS
row,Compound,"hERG current change (%, negative = inhibition) at 10uM [%]"
1,CC(=O)c1ccccc1NC(=O)C1C2CCC(O2)C1C(=O)O (stereo not drawn),8.81
2,N=c1c2c(ncn1CCCO)Oc1ccc3ccccc3c1C2c1ccccc1 (stereo not drawn),-53.6
3,CCCCC(=O)Nc1ncc2c(n1)CC(C)(C)CC2=O,-5.63
4,O=C(Nc1ccccc1N1CCOCC1)c1ccncc1,-1.93
5,Nc1c(NCc2ccccc2)c(=O)c1=O,-6.37
6,COc1ccc(CN(C(=O)c2nsc(Cl)c2Cl)C(C(=O)NC2CCCC2)c2ccc(C)cc2)cc1 (stereo not drawn),-12.4
7,O=C(NNS(=O)(=O)c1ccc(F)cc1)c1ccc(O)cc1,9.17
8,O=c1[nH]c2ccc(Cl)cc2c(-c2ccccc2)c1N1CCOCC1,2.46
9,CCN(CC(=O)NCc1ccc(Cl)cc1)C(=O)Cc1ccccc1[N+](=O)[O-],-63.4
10,C/C(CC(=O)N(C(C)C)C(C)C)=N\NC(=O)COc1ccc(Br)cc1Br,-51.3
11,COc1ccc(SCC(=O)Nc2ccc(N3CCN(C)CC3)c(F)c2)cc1,-49.7
12,CC(OC(=O)c1nsc(Cl)c1Cl)C(=O)NCCc1ccccc1 (stereo not drawn),-65.4
13,c1ccc(Cc2noc(CN3CCN(Cc4ccc5c(c4)OCO5)CC3)n2)cc1,-28.1
14,Cc1ccc(-c2nc(CN3CCCCC3c3cccc(F)c3)c(C)o2)o1 (stereo not drawn),44.7
15,O=C1CC(c2ccccc2)CC2=C1C=Nc1ccccc1N2 (stereo not drawn),-61
16,O=C(/C=C/N1CCN(Cc2ccccc2)CC1)C(F)(F)F,4.36
17,Cc1ccc(CN=c2c([N+](=O)[O-])nn(-c3cccc(C)c3)n2O)cc1,-32.7
18,CC(NC(=O)c1ccc(CS(C)(=O)=O)cc1)c1ccc(-n2ccnc2)cc1 (stereo not drawn),-1.32
19,CCn1c2ccc(F)cc2c2nnc(SCCN3CCOCC3)nc21,-41.2
20,O=C(COC(=O)CCS(=O)(=O)c1ccccc1)Nc1cc(S(=O)(=O)N2CCCCC2)ccc1Cl,-4.61
21,COc1ccc2c(c1)c(CC(=O)Nc1ccc(C)cc1)c(C)n2C(=O)c1ccc(Cl)cc1,-20.4
22,Cc1ccc(NC(=O)c2ccc(Cl)cc2[N+](=O)[O-])nc1,6.4
23,COc1cccc(C2CC(c3c(F)cccc3Cl)n3nc(N)nc3N2)c1 (stereo not drawn),-2.6

row,Compound,"hERG current change (%, negative = inhibition) at 10uM [%]"
1,O=C(CCn1ccc2cc(S(=O)(=O)N3CCCC3)ccc21)NCCc1ccccc1,-16.9
2,CSCC(=O)N1CCCC(C(=O)c2cc(F)ccc2F)C1 (stereo not drawn),-1.1
3,O=C(CN1CCC(n2nnc3cc(F)ccc32)CC1)N1CCCc2ccccc21,-64.2
4,COCCNC(=O)Cc1cn(C)c2ccccc12,4.15
5,CC1(C)CC(=O)C2=C(C1)N(Cc1ccc(F)cc1)C(=O)C2(NC(=O)c1cccnc1)C(F)(F)F (stereo not drawn),-5.55
6,COc1ccc(CNc2ccc(Cl)cc2)cc1Cn1ccnc1,-20.3
7,Cc1[nH]n(-c2ccc([N+](=O)[O-])cc2)c(=O)c1C=NCCN1CCN(C(=O)c2ccccc2F)CC1,-71.2
8,c1ccc(-c2onc(-c3ccco3)c2-c2ccc3c(c2)OCO3)cc1,2
9,CCOc1ccc(C2CC(c3cccc(OC)c3OC)n3nnnc3N2)cc1Cl (stereo not drawn),-19.2
10,O=c1cc(CN2CCN(S(=O)(=O)c3ccccc3)CC2)nc2sccn12,-2.25
11,Cc1ccc(NC(=O)CSc2nnc(/N=C/N(C)C)s2)cc1,-7.65
12,CCOC(=O)c1[nH]c2cc(OC)c(OC)cc2c1NC(=O)c1ccc2c(c1)OCO2,-4.45
13,Cc1ccc(C(=O)N/C(=C\c2ccc(-c3ccc(Br)cc3)o2)C(=O)NCCCN(C)C)cc1,-80.3
14,COc1ccc2c(C)cc(SC3CCOC3=O)nc2c1 (stereo not drawn),-0.712
15,COc1ccccc1-c1nnc(SC(C(=O)c2c[nH]c3ccccc23)c2ccccc2)n1C (stereo not drawn),20.8
16,COC(=O)c1ccccc1NS(=O)(=O)c1ccc2[nH]c(=O)[nH]c2c1,16.4
17,O=C(Nc1cc(C(F)(F)F)ccc1-n1cnc2ccccc21)c1ccccc1,-32
18,O=C1C=C(Nc2cccc(Cl)c2)CC(c2ccco2)C1 (stereo not drawn),-4.15
19,O=C(CNC(=O)N1CC(=O)Nc2ccccc21)NCc1cccc(Cl)c1,12.8
20,CCN1CCN(C(CNS(=O)(=O)c2ccc(OC)cc2)c2cccnc2)CC1 (stereo not drawn),-45.4
21,COc1ccccc1C(=O)Nc1ccnn1C1CCN(C(C)CSC)CC1 (stereo not drawn),-67
22,COc1ccccc1/C=C/[C@@H]1C[C@H]2CN(Cc3cccc(Cl)c3)C(=O)[C@]23CCCN13,-75.4

# Source: PMC4336329 (PLoS ONE, 2015)
